Some structures have more than one record in an assay (separate samples or runs), and their calls can disagree. Active and inactive are the calls of the source. Rule for the calls: active = hit-call score of the fitted dose curve at least 0.9, where 1 is the maximum; inactive = score below 0.9.
Each compound was assayed against Transcription factor E2F1 (Homo sapiens) (UniProt Q01094) (assay: ATG_E2F_CIS: Attagene CIS-FACTORIAL HepG2 Assay for human E2F Transcription Factor 1 (AID 2282935)). Details: HepG2 Attagene cis-reporter, E2F reporter RNA transcripts; actives raise or lower the signal.
Chain of Transcription factor E2F1 (Homo sapiens) (Q01094 whole entry, looked up): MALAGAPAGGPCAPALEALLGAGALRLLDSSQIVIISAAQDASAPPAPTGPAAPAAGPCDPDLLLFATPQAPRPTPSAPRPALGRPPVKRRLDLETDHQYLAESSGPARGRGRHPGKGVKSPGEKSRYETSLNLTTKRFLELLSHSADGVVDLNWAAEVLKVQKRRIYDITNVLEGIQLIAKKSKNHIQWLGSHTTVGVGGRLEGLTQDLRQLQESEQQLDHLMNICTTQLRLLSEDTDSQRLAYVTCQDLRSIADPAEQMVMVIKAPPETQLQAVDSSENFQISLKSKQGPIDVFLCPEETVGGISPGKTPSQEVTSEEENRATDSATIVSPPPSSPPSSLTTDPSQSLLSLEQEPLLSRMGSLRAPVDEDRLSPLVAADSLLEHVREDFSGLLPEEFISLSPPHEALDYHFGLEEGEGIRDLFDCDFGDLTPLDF
Procedure: ATG_CIS is a cell-based, multiplexed-readout assay that uses HepG2, a human liver cell line, with measurements taken at 24 hours after chemical dosing in a 24-well plate.ATG_E2F_CIS is one of 52 assay component(s) measured or calculated from the ATG_CIS assay. It is designed to make measurements of mRNA induction, a form of inducible reporter, as detected with fluorescence intensity signals by Reverse transcription polymerase chain reaction (RT-PCR) and Capillary electrophoresis technology.Data from the assay component ATG_E2F_CIS was analyzed into 1 assay endpoint. This assay endpoint, ATG_E2F_CIS, was analyzed with bidirectional fitting relative to DMSO as the negative control and baseline of activity. Using a type of inducible reporter, measures of mRNA for gain or loss-of-signal activity can be used to understand the reporter gene at the transcription factor-level as they relate to the gene E2F1. Furthermore, this assay endpoint can be referred to as a primary readout, because this assay has produced multiple assay endpoints where this one serves a reporter gene function. To generalize the intended target to other relatable targets, this assay endpoint is annotated to the dna binding intended target family, where the subfamily is E2F transcription factor.
Human liver HepG2 cells are transiently transfected with multiple reporter transcription units (MRTUs) in 6-well plates using FuGene 6 reagent (Roche; 3 ml FuGene/1 mg DNA). The MRTU constructs are regulated by a cis-regulating element (promoter). […] A major difference between the CIS and TRANS system is that in CIS activities of endogenous TFs are measured, whereas the TRANS assay evaluates changes in activities of exogenous, chimeric NR-Gal4 proteins. […] At the end of 24 hour incubation, total RNA was isolated using TriZol reagent (Invitrogen). The isolated RNA is then reverse-transcribed using oligo(dT) primer and Mo-MLV reverse transcriptase (Invitrogen) with DNAse I (Ambion) treatment for 30 min. The one-tenth of the produced cDNA was amplified by PCR using Taq DNA polymerase (Invitrogen) and two reporter sequence-specific primers. The PCR products were fluorescently labeled by primer extension with 6-arboxyfluorescein (6-FAM) 5'-labeled reporter sequence-specific primer (2 min at 95 C, 20 s at 68 C and 10 min at 72 C) and these products were digested with 5U of HpaI (New England Biolabs) for 2h at 37 C. The fragments were purified using Qiaquick PCR columns (Qiagen), analyzed on an ABI 3130xL genetic analyzer (Applied Biosystems) with peak positions identified by using a set of X-rhodamine (ROX)-labeled MapMarker1000 molecular weight standards (BioVentures). The raw capillary electrophoresis data was processed using Attagraph software (Attagene).

Structure (SMILES) | outcome | AC50
Nc1ccn([C@H]2CC[C@@H](CO)O2)c(=O)n1 | inactive | 
c1coc(CNc2ncnc3nc[nH]c23)c1 | inactive | 
CC(C)C(=O)c1ccccc1 | inactive | 
C=CCOC(=O)/C=C\C(=O)OCC=C | inactive | 
COc1ccc(C(C)=O)cc1 | inactive | 
CC1(C)CC(=O)CC(C)(C)N1 | inactive | 
ClCCOCCOCCCl | inactive | 
CC(O)CNCC(C)O (stereo not given) | inactive | 
CC1=CCC(C(C)C)=CC1 | inactive | 
C#C[C@]1(O)CC[C@H]2[C@@H]3CCc4cc(O)ccc4[C@H]3CC[C@@]21C | inactive | 60.4 µM (active)
CC(=O)OCC=C(C)CCC=C(C)CCC=C(C)C | inactive | 
Nc1ccc(O)c(N)c1 | inactive | 
CN(C)CCC=C1c2ccccc2CCc2ccccc21 | inactive | 
CC(=N[Si](C)(C)C)O[Si](C)(C)C | inactive | 
C=C(C)CCCC(C)CCO (stereo not given) | inactive | 
COc1ccccc1NC(=O)CC(C)=O | inactive | 
c1ccc2c(c1)-c1ccc3ccc4cccc5cc-2c1c3c45 | inactive | 
N#CCCCC(C#N)CCC#N (stereo not given) | inactive | 
CCCCOCCOCCO | inactive | 
CC(=O)CCc1ccc(O)cc1 | inactive | 

Structure (SMILES) | outcome | AC50
CCCCCCCCCCCCS | inactive | 
CCCCCCCCOC(=O)c1ccc(O)cc1 | inactive | 
S=c1[nH][nH]c(=S)s1 | inactive | 
CCCCCCCCCCCCOC(C)=O | inactive | 
CCCC1CCOC(C)S1 (stereo not given) | inactive | 
NCCN1CCNCC1 | inactive | 
O=C(C=Cc1ccccc1)OCCCc1ccccc1 | inactive | 
CC1=CC(O)CC(C)(C)C1 (stereo not given) | inactive | 
Cc1ccc(C(C)(C)O)cc1 | inactive | 
CC(=O)N(C)C | inactive | 
CC(=O)c1cccnc1 | inactive | 
CCC(=O)OCC=Cc1ccccc1 | inactive | 
COc1ccc(OC)cc1 | inactive | 
OCC=Cc1ccccc1 | inactive | 
CCCO[Si](OCCC)(OCCC)OCCC |  | 100 µM (active)
O=S(=O)(O)c1cc(S(=O)(=O)O)c2c(N=Nc3ccccc3)c(O)ccc2c1 | inactive | 
Cc1cc(O)c2c(c1)C(=O)c1cc(O)cc(O)c1C2=O | inactive | 
CC1=CCC(=C(C)C)CC1 | inactive | 
CC1(C)CC(N)CC(C)(CN)C1 (stereo not given) | inactive | 
